Tau fluor cs: counter-screen for tau fibril formation inhibitors | tau K18 P301L Alexa594 fluorescence, heparin fibrillization | Potency, µM (titrated, usually from 57.7 µM), without a hit: top-dose activity change, negative = decrease | 280,000 tested, 0.93% active; further: potency means the concentration at half of the fitted maximal effect; on the % scale 0 is the no-effect control and ±100 the full control effect; nearly all actives have a fitted effect of over 55% in size
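Human tau K18 P301L (15 uM unlabeled, 0.24 uM Alexa 594-labeled) in 100 mM sodium acetate pH 7 with 20 uM heparin, 6 hr at 37 C. ThT 30 uM added, 1 hr ambient; Alexa 594 FP and total fluorescence read at 555/632 nm.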
Tau FP inhib: tau fibrillization inhibition (FP); P10636; AID 1468; K18 P301L tau heparin fibrillization, Alexa594 FP, 6 h; Potency, µM (series often up to 57.7 µM), inactives show top-dose activity, negative = inhibition, actives largely listed as inhibitors; 280,000 tested, 0.39% active; further: potency means the concentration at half of the fitted maximal effect; on the % scale 0 is the no-effect control and ±100 the full control effect; nearly all actives have a fitted effect of over 55% in size
Target sequence (P10636 561-689 P618L limits assumed): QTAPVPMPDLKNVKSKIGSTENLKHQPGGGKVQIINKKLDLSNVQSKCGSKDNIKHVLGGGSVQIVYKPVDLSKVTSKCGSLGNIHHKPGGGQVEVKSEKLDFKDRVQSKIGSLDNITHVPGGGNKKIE
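Steps: dispense K18 P301L tau (15 uM plus 0.24 uM Alexa 594 tracer, final) in pH 7 sodium acetate; add compound; add heparin (20 uM final); incubate 6 hr, 37 C; add ThT (30 uM final); after 1 hr ambient, read FP.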
Tau ThT inhib: tau fibrillization inhibition (ThT binding); P10636; recombinant tau K18 P301L, heparin-induced fibrillization, ThT fluorescence; Potency, µM (titrated, usually from 57.4 µM), for the others: top-dose activity, negative = inhibition, usual class: inhibitors; 270,000 tested, 2.1% active; AID 1460; further: potency means the concentration at half of the fitted maximal effect; on the % scale 0 is the no-effect control and ±100 the full control effect; nearly all actives have a fitted effect of over 55% in size
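Recombinant human tau K18 fragment […] carrying P301L, 15 uM unlabeled plus 0.24 uM Alexa 594-labeled, was fibrillized with 20 uM heparin in 100 mM sodium acetate pH 7 for 6 hr at 37 C; 30 uM ThT fluorescence read after 1 hr.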
Coupling enz: inhibits coupling enzyme system, counter-screen for aldolase hits | coupling enzyme system counterscreen, AmpLite Red fluorescence | activity change, negative = inhibition, % at 58.2 µM, hits read low | 290,000 tested, 0.67% active; in the data active means activity change below about -30%; further: on the % scale 0 is the no-effect control and ±100 the full control effect
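Activity here indicates interference with the coupling reaction, not aldolase inhibition. Compounds at 57.5 uM final met coupling enzymes for 10 min at RT; substrate and AmpLite Red detection followed, with a 525/598 nm fluorescence read after 20 min.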
Tau fibril TEM: Blocks tau fibril formation, electron microscopy | recombinant tau K18 P301L fibrillization, TEM grading; active compounds read high | 45 tested, 70% active | shares compounds with Tau ThT inhib | fibril grade (0 = clumped fibrils, 4 = only tiny pieces) (no concentration beside the values);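 active means compounds whose electron micrographs showed tau fibrils broken into shorter filaments or fragments, graded high on fibril breakup; inconclusive means micrographs gave an unclear fibril picture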
tau sediment: reduces sedimented tau K18 P301L aggregates; AID 1720; 110 tested, 50% active; recombinant tau K18 P301L (four-repeat tau fragment), sedimentation SDS-PAGE densitometry; shares compounds with Tau ThT inhib; inhibition, % at 100 µM; in the data active means inhibition above about 40%; inconclusive means no clear call, values can overlap the other calls; inactive means below about 18%
* marks the source's active call; other numbers are inactive results; ? = inconclusive; . = no result given; ! = a repeat was not active; [ ] = remark or other dose. This is a sample that favours compounds with a hit; in the whole collection about 2.7% have one here. Unless noted, the call rests on the fitted dose curve; in most records, active means well fitted curve in the direction sought with a large enough effect; inconclusive means small, poorly fitted or top-dose-only effect, or another doubt; inactive means no such curve, though single readings can be large; an effect the other way counts as inactive or inconclusive.

SMILES	Tau fluor cs	Tau FP inhib	Tau ThT inhib	Coupling enz	others
Oc1ccccc1CNc1cccc2cccnc12	16µM*[quencher]	?	6.3µM*	-22	Tau fibril TEM=?;tau sediment=61*
COC(=O)c1ccc(C2=NOC(C)(c3sc(-c4ccccc4)nc3C)C2)cc1 (stereo not drawn)	6%	0%	4%	-1
Cc1ccc(C(=O)Nc2nc(=O)n(C(=O)CC(C)C)s2)cc1	-12%	?	?	3	tau sediment=12
COc1ccc2c(c1)S(=O)(=O)c1ccccc1N2	?	10%	-7%	-2
CCNc1sc(C(=O)c2cccs2)c(N)c1C#N	?	?	28µM*	6
CCOc1ccc(NC(=O)Cn2cc(S(=O)(=O)N3CCN(c4ccccc4F)CC3)c3ccccc3c2=O)cc1	-22%	?	-5%	.
CCOc1cc([N+](=O)[O-])cc(/C=C2/NC(=O)N(Cc3ccccc3F)C2=O)c1O	?	-3%	14µM*	7
CC1=NN(c2ccccc2)C(=O)/C1=C/c1c(O)n(-c2ccc(F)cc2)[nH]c1=O	13µM*[quencher]	12%	4.5µM*	7
CCn1c2ccccc2c2nc3cc(S(=O)(=O)N4CCOCC4)ccc3nc21	-27%	32µM*	25µM*	0
CCCOC(=O)C1=C(C)NC(=O)NC1c1cccc2ccccc12 (stereo not drawn)	.	.	.	1
O=C(O)CC1S/C(=N/N=C/c2ccc(-c3ccc(Cl)cc3[N+](=O)[O-])o2)NC1=O (stereo not drawn)	?	1.6µM*	1µM*	-9	Tau fibril TEM=3*;tau sediment=74*
Cc1ccc(CCNS(=O)(=O)c2ccc3c(c2)C(C(C)C)C(=O)N3)cc1 (stereo not drawn)	-24%	-5%	-7%	.
N#Cc1cccc(NC(=O)c2ccc3c(c2)N(Cc2cccc(Cl)c2)C(=O)c2ccccc2S3(=O)=O)c1	-22%	13µM*	16%	.	tau sediment=4
COc1ccccc1C(=O)Nc1sc(Nc2ccccc2)nc1C(N)=O	7.1µM*[quencher]	?	3.2µM*	.
COc1ccc2[nH]c(=O)c(CNc3cccc(C)c3)cc2c1	-2%	6%	-8%	-39*	Tau fibril TEM=4*;tau sediment=85*
CCOCCCn1c(SCC(=O)NCCCOC)nc2c(sc3ccccc32)c1=O	-1%	-14%	7%	.
COc1cc(CNn2c(C)n[nH]c2=S)cc(Cl)c1OCC(=O)NC(C)(C)C	.	.	.	1
O=C(CN1C(=O)COc2ccc(S(=O)(=O)N3CCCCCC3)cc21)NCCc1ccccc1	-15%	6%	-3%	.
Nc1scc2c(C(=O)O)nn(-c3ccccc3)c(=O)c12	.	.	.	.	tau sediment=84*
CCn1c(CSc2nccn2C)nc2cc(C(=O)O)ccc21	-5%	?	4µM*	-36*	Tau fibril TEM=3*;tau sediment=56*
Cc1c(Br)cc(C(=O)O)c(C)c1C	10%	8%	-1%	3
COC(=O)c1c(SCC(=O)Nc2cccc(Cl)c2C)[nH]c2ccccc2c1=O	-27%	?	16µM*	.
CCn1c(SCC(=O)N/N=C/c2ccc(C)o2)nnc1-c1ccc(C(C)(C)C)cc1	-2%	2%	-12%	-1
CN(C)c1ccc(N2C(=O)CSC2=S)cc1	?	?	4.5µM*	-7	tau sediment=11
Oc1c(C(c2ccccc2Cl)N2CCN(Cc3ccccc3)CC2)sc2nc(-c3ccco3)nn12 (stereo not drawn)	-13%	2%	-7%	.
SMILES	Tau fluor cs	Tau FP inhib	Tau ThT inhib	Coupling enz	others
CC(C)c1ccc(S(=O)(=O)/N=C2\C=C(NS(=O)(=O)c3ccccc3)C(=O)c3ccccc32)cc1	.	.	.	-32*
COc1ccccc1NC(=S)N/N=C1\CC(C)(C)Oc2ccc(O)cc21	?	?	?	-4
CCn1nccc1C(=O)Nc1cc(Cl)cc(Cl)c1	?	28µM*	?	1	tau sediment=?
COc1cc2c(cc1NC(=S)Nc1cccc(C)c1)oc1ccccc12	?	0%	?	-4
COc1cccc(Nc2ncc3nc(-c4ccc(F)cc4)c(=O)n(C[C@H]4CCCO4)c3n2)c1	.	.	.	1
CC1(OC(=O)c2cccs2)C(=O)C=C2C=C3CCCN3C=C2C1=O (stereo not drawn)	-23%[11.6 µM]	?	5µM*	-19
Cc1cc(C)cc(NC(=O)CN(C)S(=O)(=O)c2ccc3[nH]c4c(c3c2)CCCC4)c1	4.5µM*[quencher]	-9%	-7%	.
Nc1scc2c(C(=O)NCc3ccccc3)nn(-c3ccccc3)c(=O)c12	.	.	.	.	tau sediment=54*
Cc1ccc(/C=N/NC(=O)c2cc(-c3ccncc3)nc3ccccc23)o1	.	.	.	0
Oc1[nH]c2ccccc2c1C=Nc1ccc2c(c1)OCCO2	?	16%	11µM*	-7
COc1cccc(CN2C(=O)c3ccccc3Sc3ccc(C(=O)NCCc4ccc(Cl)cc4)cc32)c1	?	?	-5%	.
COc1cccc(Cn2c(=O)c(-c3cn(C)c4ccccc34)nc3cnc(N4CCNCC4)nc32)c1	.	.	.	1
O=c1c2ccccc2sn1-c1cc(S(=O)(=O)N2CCOCC2)ccc1N1CCOCC1	-5%	?	?	-3
CCOC(=O)C1=C(C)NC2=C(C(=O)OC2)C1c1ccccc1 (stereo not drawn)	-6%	-9%	-6%	-1
CCc1nc2ccc(C(=O)NCc3cc(OC)ccc3OC)cc2nc1CC	-9%	-8%	-1%	.
Nc1c(-c2ccccc2)cc[nH]c1=O	.	.	.	.	tau sediment=9
CCc1cc(-c2[nH]ncc2-c2nc3ccccc3n2C)c(O)cc1O	?	3%	?	-16
O=C(c1cnc(N2CCCCC2)c2ccccc12)N1CCN(c2cccc(Cl)c2)CC1	-14%	-5%	-12%	.
CC(C)(C)c1onc(OCP(=O)(O)O)c1CC(N)C(=O)O (stereo not drawn)	4%	6%	-6%	.
COC(=O)CCCC1=CC2=C(c3ccccc3)C(=O)C(C)(OC(=O)C3CCCC3)C(=O)C2=CN1Cc1ccc(OC)cc1 (stereo not drawn)	-5%[11.6 µM]	-2%[11.6 µM]	?	-8
COc1ccc(CNCCSc2nnnn2-c2ccccc2)c(OC)c1	10%	6%	13%	.
Cn1cc(Cl)c(C(=O)Nc2cccc(Cl)c2Cl)n1	-4%	3%	-10%	0	tau sediment=8
COc1cc(NC(=O)C(Cc2ccccc2)NS(=O)(=O)c2cccc3nsnc23)cc(OC)c1 (stereo not drawn)	?	-4%	-9%	.
COC(=O)[C@@]1(Cc2ccc(OC)cc2)[C@H]2c3cc(C(=O)N(C)C)n(CCc4ccccn4)c3C[C@H]2CN1C(=O)c1ccccc1	-7%	5%	-10%	2
CCOc1ccc(OCC)c(NC(=O)c2cc(CN3CCOCC3)on2)c1	-5%	?	5%	.
COC(=O)c1ccc(-c2nc(O)c(C)s2)cc1	-6%	?	13µM*	2
O=C(Nc1cccc(-c2nc3ccccc3o2)c1)c1cc([N+](=O)[O-])ccc1N1CCOCC1	?	?	-22%	.	tau sediment=17
CNC(=O)Oc1ccc2c(c1)[C@@]1(C)CCN(C)[C@@H]1N2C	-11%	-4%	-14%	-44*!
O=C(O)c1cccc(N/N=C/C2=C(Cl)c3cc(Cl)ccc3SC2)c1	?	?	6.3µM*	11
